Most compounds without a hit are left out; they make up all but 3.3% or so of the library.
Giardia FBPA inh = Giardia lamblia aldolase inhibition | A8B2U2 | Potency, µM (series often up to 59.6 µM), for the others: at the top dose activity, negative = inhibition, actives largely listed as inhibitors | purified Giardia FBPA | actives 0.71% (n = 290,000); note: nearly all actives have a fitted effect of over 55% in size
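40 nM FBPA preincubated 10 min at RT with compound (up to 57.5 uM final), then substrate plus GAPDH/TPI/NAD/arsenate coupling and diaphorase/resazurin added. Fluorescence read after 20 min at RT, 525/598 nm.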
RE007 growth inh = less growth of the S. pombe RE007 Vpr strain | Potency, µM (titrated, usually from 92.2 µM), for inactives: at the highest dose activity change, negative = less growth, hits mostly inhibitors | S. pombe RE007 Vpr strain, BacTiter-Glo ATP luminescence, 24 h | actives 0.21% (n = 360,000); active = well fitted falling curve with a large enough effect; inconclusive = small, poorly fitted or top-dose-only effect; inactive = no such curve, though single readings can be large or run the other way; note: nearly all actives have a fitted effect of over 50% in size
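Fission yeast RE007 carrying one integrated HIV-1 vpr copy, seeded at OD 0.01 in PMG+AL medium with 23 nL pinned compound. Grown 24 h at 30 degrees; viability read by BacTiter-Glo luminescence after 5 min.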
Tb PYK inh = blocks Trypanosoma brucei pyruvate kinase; Q57TT1; TbPYK enzyme, Kinase-Glo Plus ATP luminescence, 45 min; Potency, µM (doses to about 76.8 µM), inactives show at the top dose activity, negative = inhibition, actives largely listed as inhibitors; actives 0.12% (n = 410,000); AID 624173; note: nearly all actives have a fitted effect of over 50% in size
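Screened from lowest to highest concentration, compounds were pinned into TbPYK/substrate mixtures, and ADP (130 uM final) was added. Plates sat at room temperature for 45 min prior to Kinase-Glo Plus detection by luminescence.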
Sm TGR inh = inhibitors of Schistosoma mansoni thioredoxin glutathione reductase; Q962Y6; purified TGR, DTNB reduction, TNB absorbance 405 nm; Potency, µM (top dose mostly 114 µM), without a hit: top-dose activity change, negative = inhibition, actives largely listed as inhibitors; actives 3% (n = 360,000); AID 485364; note: nearly all actives have a fitted effect of over 60% in size
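TGR 20 nM + NADPH 100 uM (dispensed conc.), cpd preinc 15 min RT; start with NADPH (500 uM addition) then DTNB (15 mM addition). Kinetic TNB absorbance, 405 nm filter. Four-parameter Hill fit across titration.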
LmPK inhibitor = blocks Leishmania mexicana pyruvate kinase activity | Potency, µM (top dose mostly 57.5 µM), for the others: at the highest dose activity change, negative = inhibition, usual class: inhibitors | purified LmPK, Kinase-Glo ATP luminescence, 1 h | Q27686 | actives 0.37% (n = 290,000) | AID 1721
Target sequence (Q27686 whole entry, looked up): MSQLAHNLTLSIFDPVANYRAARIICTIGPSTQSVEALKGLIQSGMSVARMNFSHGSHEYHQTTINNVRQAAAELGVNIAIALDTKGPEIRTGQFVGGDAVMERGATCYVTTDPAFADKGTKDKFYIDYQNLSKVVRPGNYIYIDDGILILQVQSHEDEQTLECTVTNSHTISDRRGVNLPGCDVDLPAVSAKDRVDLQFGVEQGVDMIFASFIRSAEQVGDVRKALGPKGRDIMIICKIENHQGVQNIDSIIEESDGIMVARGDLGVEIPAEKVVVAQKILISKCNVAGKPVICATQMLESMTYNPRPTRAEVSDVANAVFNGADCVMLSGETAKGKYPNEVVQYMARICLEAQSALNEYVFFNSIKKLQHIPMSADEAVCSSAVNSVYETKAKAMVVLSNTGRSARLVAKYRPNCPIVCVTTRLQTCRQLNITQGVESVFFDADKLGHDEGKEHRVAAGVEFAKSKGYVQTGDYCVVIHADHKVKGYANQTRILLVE
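0.1 nM LmPK, 0.5 mM PEP, 0.1 mM ADP; 50 mM imidazole pH 7.2, 7 mM MgCl2, 50 mM KCl; 1 h RT. Kinase-Glo luminescence readout, normalized to no-enzyme (full inhibition) and uninhibited wells.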
* = called active by the depositor; ? = inconclusive; . = no result given; [ ] = another dose, or the depositor's remark. Unless noted, calls come from the whole dose curve; as a rule, active = well fitted curve in the direction sought with a large enough effect; inconclusive = small, poorly fitted or top-dose-only effect, or another doubt; inactive = no such curve, though single readings can be large; an effect the other way counts as inactive or inconclusive. % is set by controls: 0 for no effect and ±100 for the full control effect; potency is the fitted concentration of half-maximal effect.

SMILES | Giardia FBPA inh | RE007 growth inh | Tb PYK inh | Sm TGR inh | LmPK inhibitor
NS(=O)(=O)c1ccc(-c2ccc(C=C3C(=O)NC(=S)NC3=O)o2)cc1 | ? | . | . | 2.2µM* | 1%
COc1ccc(/C=C/C(=O)C2C(=O)C=C(C)OC2=O)cc1O (stereo unspecified) | ? | -22% | -8% | -28% | 16µM*
N/C(=N\OC(=O)c1ccc2ccccc2c1)c1ccncc1 | -5% | -13% | -5% | 0% | -22%
CCCCN(C)CCNC(=O)c1cn(C)c(=O)c2c1c1ccccc1n2C | -24% | -6% | 2% | 45µM* | 2%
COC(=O)[C@]1(Cc2ccccc2)N[C@H](c2ccc(-c3cccc(Cl)c3)c(OC)c2)[C@@H]2C(=O)N(C)C(=O)[C@@H]21 | . | -11% | -3% | . | .
Brc1ccc(-c2ccc(C3Nc4cccc5cccc(c45)N3)o2)cc1 | . | . | . | 35µM* | .
O=C(N/N=C/c1c(O)n(C2CCCCC2)c(=S)[nH]c1=O)c1ccccc1 | 25% | 6% | -2% | -30% | -5%
C=CCOc1ccc(C2NC(=S)NC3=C2CCc2ccccc23)cc1 (stereo unspecified) | -17% | -4% | -4% | 56µM* | -4%
COc1cccc(CNC(=O)C(=O)NCC(c2ccco2)S(=O)(=O)c2cccs2)c1 (stereo unspecified) | . | . | -2% | 4µM* | .
O=C(CCl)N(c1ccccc1)c1ccccc1 | -2% | 25% | -3% | 1.3µM* | -8%
O=c1[nH]c2ccccc2nc1NCc1ccccc1 | -4% | 2% | 3% | 1% | -9%
O=C(Nc1c(Cl)ccc2nsnc12)c1cccnc1 | -4% | -2% | -14% | 3% | 0%
CCc1ccc(NC(=O)CC2C(=O)N(c3cccc(C)c3)C(=O)N2Cc2ccco2)cc1 (stereo unspecified) | . | . | 3% | 45µM* | .
CC(=O)c1cccc2c(O)c(C3=Nc4ccccc4C3=O)[nH]c12 | ? | ? | ? | ? | 25µM*
COc1cc(C(c2nnnn2C(C)(C)C)N2CCN(c3nc4ccccc4s3)CC2)ccc1O (stereo unspecified) | -8% | -10% | ? | 0.35µM* | -14%
COc1cc(/C=N/n2cc(-c3ccccc3)[nH]c2=S)cc(OC)c1O | -8% | 18% | 1.1µM* | 3% | 2.5µM*
COC(=O)c1ccc(C(NC(=O)OCc2ccccc2)/C(C)=C/[C@@H](C)C(=O)N(C)Cc2cccnc2)cc1 (stereo partly specified) | -2% | . | . | . | .
N=C1SCC(=O)N1c1ncc(Cc2cccc(Cl)c2)s1 | -21% | 18µM* | -3% | -2%[57.1 µM] | -5%
CC(=O)n1nnc2ccccc21 | 4% | . | . | . | .
CCOC(=O)[C@H]1[C@H]2COc3ccc(OC)cc3[C@@H]2N2C(=O)CN(Cc3ccc(C)cc3)C(=O)[C@@]12C | . | 5% | -5% | -19% | .
Cc1ccc(CSCC(=O)N(C)CC(=O)Nc2ccc(Cl)c(Cl)c2)cc1 | . | 1% | 0% | -1% | .
Cc1ccc2cc(CN(CCN3CCOCC3)Cc3nnnn3Cc3ccco3)c(=O)[nH]c2c1C | ? | 19% | 4% | 35µM* | 3%
CN(C)Cc1c(O)ccc2ccccc12 | -22% | 13% | -1% | 1.1µM* | 5%
O=C(CSc1cccc2cccnc12)NCc1ccco1 | -20% | 4% | -8% | 45µM* | 4%
C/C(=C\c1cccc(Br)c1)C(=O)c1c(C)cc(C)[nH]c1=O | 7% | 5% | 0% | 8% | -1%
C=CCn1c(SCC(=O)O)nnc1-c1ccccc1 | 4% | -12% | -4% | 2% | -5%
O=C(Nc1cccc(-n2cnnn2)c1)c1cc2ccccc2o1 | 9% | -3% | -11% | 0% | 3%
COC(=O)c1nc(NC(=O)c2ccc(Br)cc2)n[nH]1 | 0% | 10% | -13% | ? | 7%

Bioassay records (PubChem)
